Screens from PubChem BioAssay.
Most compounds without a hit are left out; they make up all but 2.3% or so of the library.
Mm-Cpn inhibitor = Inhibitors of TCP-1 ring complex (TRiC) of Methanococcus maripaludis (MmCpn): qHTS | Chaperonin Mm-Cpn (Methanococcus maripaludis) | purified Mm-Cpn ATPase, ADP Transcreener TR-FRET | Potency, µM (highest dose often 76.9 µM), actives largely listed as inhibitors | 330,000 compounds, 0.031% hits | AID 504842, 2011; further: nearly all actives have a fitted effect of over 80% in size
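Reaction buffer contained 30 mM Tris pH 7.4, 100 mM KCl, 5 mM MgCl2 and 1 mM DTT. Mm-CPN (25 nM final) hydrolysed 10 uM ATP over 30 min at 37°C; ADP was read by HTRF.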
FUS suppressor = qHTS for Suppressors of FUS Proteinopathy: Primary screen using FUS-linked yeast assay; Potency, µM (series often up to 76.6 µM), usual class: activators; AID 1347120, 2019; 390,000 compounds, 0.24% hits; S. cerevisiae FUS-expressing, growth rescue, OD600, 24 h; further: nearly all actives have a fitted effect of over 55% in size
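FUS-expressing yeast, raffinose-pregrown, induced in 2% galactose minimal medium at OD 0.005; compounds in a dilution series, 24hr at 30C. Growth restoration read as absorbance at 600 nm. CP55940 positive control, DMSO negative.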
aSyn yeast inh = qHTS of alpha-syn Inhibitors; Yeast expressing alpha-synuclein, growth rescue, BacTiter-Glo, 24 h; Potency, µM (highest dose often 46.1 µM), actives largely listed as activators; 370,000 compounds, 0.14% hits; further: nearly all actives have a fitted effect of over 65% in size
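Galactose-induced alpha-syn yeast (OD600=0.02, raffinose-pregrown) + pinned cpd, 24 hr, 30 deg C; growth by BacTiter-Glo luminescence. Growth restoration scores as activation.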
Abeta yeast res = qHTS for compounds that reverse cellular toxicity of Amyloid beta (A-beta) peptide in yeast: Primary Screen; yeast expressing A-beta42, growth rescue, OD600, 48 h; response scale: 0% DMSO, 100% iron-clioquinol control; 410,000 compounds, 0.063% hits; Potency, µM (titrated, usually from 46.1 µM), actives largely listed as activators; further: nearly all actives have a fitted effect of over 55% in size
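Yeast growth medium received pinned compounds, then yeast cells expressing toxic A-beta were added; plates incubated at 30 C for 48 hr. Growth read as absorbance at 600 nm, normalized to DMSO and equimolar FeCl3 plus clioquinol controls.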
TDP-43 yeast inh = qHTS of TDP-43 Inhibitors. AID 652104, 2013. 410,000 compounds, 1.8% hits. TDP-43 expressing yeast growth rescue, BacTiter-Glo, 24 h. Potency, µM (highest dose often 46.1 µM), actives largely listed as activators; further: nearly all actives have a fitted effect of over 50% in size
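Yeast cells expressing TDP-43 under galactose induction are exposed to compounds for 24 hr at 30 deg C. BacTiter-Glo luminescence measures growth, so protective compounds score as activators.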
CCT modulator = High-Throughput Screening for Modulators of Cytosolic Chaperonin Activity; purified chaperonin ATPase assay, HTRF ADP detection, 30 min; activity change, % (no concentration beside the values), hits read low; 360,000 compounds, 0.3% hits; AID 651819, 2012; in the data active means activity change below about -30%
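ATPase activity: ADP formed was measured by HTRF Transcreener (665/615 nm ratio) after 30 min at 37 deg C with 10 uM ATP. Compounds screened at one 76 uM concentration against 40 or 20 nM TRiC in Tris pH 7.4/KCl/MgCl2/DTT buffer.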
Of the large screens only hits and unclear results are named; the others gave an inactive call. Unless noted, the call rests on the fitted dose curve; in most records, active means well fitted curve in the direction sought with a large enough effect; inconclusive means small, poorly fitted or top-dose-only effect, or another doubt; inactive means no such curve, though single readings can be large; an effect the other way counts as inactive or inconclusive.

OC[C@@H]1[C@@H](c2ccc(F)cc2)C(c2cccc(Cl)c2)=NN1c1ccccc1	none
CN1C(=O)c2ccccc2Sc2ccc(NC(=O)c3ccccc3F)cc21	TDP-43 yeast inh 18µM (no result: Mm-Cpn inhibitor, aSyn yeast inh, CCT modulator)
O=C1NC2(CCCc3ccccc32)C(=O)N1CCOc1ccc(Br)cc1 (configuration not stated)	none
COc1ccc(N2CCC(CNC(=S)Nc3c(C)cc(C)cc3C)C2)cc1 (configuration not stated)	Abeta yeast res inconclusive, TDP-43 yeast inh inconclusive
C(=Nc1ccc2ccccc2n1)c1cccnc1	none (no result: Mm-Cpn inhibitor, FUS suppressor, Abeta yeast res, TDP-43 yeast inh, CCT modulator)
CCOC(=O)c1cc2c(=O)n3ccccc3nc2n(Cc2ccco2)c1=NC(=O)c1cccnc1	FUS suppressor 32µM
COc1ccc(/C(N)=N/OC(=O)CN(C)S(=O)(=O)c2ccccc2)cc1	Mm-Cpn inhibitor inconclusive, TDP-43 yeast inh 13µM
Cc1ccc2nc(/C(C#N)=C/c3ccc(-c4cccc(Cl)c4)o3)[nH]c2c1	TDP-43 yeast inh 2µM (no result: Mm-Cpn inhibitor, aSyn yeast inh, CCT modulator)
O=C(c1ccc(Cl)cc1)N1CCC(O)(CSc2ccccc2)CC1	none
CN1C(=O)c2cc(NS(=O)(=O)c3ccc(F)cc3)ccc2OC[C@H]2O[C@@H](CC(=O)NCC(F)(F)F)CC[C@@H]21	none (no result: Mm-Cpn inhibitor, aSyn yeast inh, Abeta yeast res, TDP-43 yeast inh, CCT modulator)
COC(=O)C1=C(C)N(c2ccc(Cl)c(Cl)c2)C(=O)C1	TDP-43 yeast inh 13µM
CCCn1nnc(NC(=O)c2ccc(-c3cccc(Cl)c3)o2)n1	TDP-43 yeast inh 13µM
O=C(COc1ccccc1)Nc1nnc(-c2ccc(Cl)cc2)o1	aSyn yeast inh 14µM, Abeta yeast res inconclusive, TDP-43 yeast inh 14µM
CCOc1ccccc1C(=O)OCC(=O)Nc1nnc(-c2ccccc2)o1	aSyn yeast inh inconclusive, Abeta yeast res inconclusive, TDP-43 yeast inh 22µM
COc1ccc(C(=O)c2sc(Nc3ccccc3F)nc2N)cc1	TDP-43 yeast inh 20µM
O=C(O)c1ccccc1-c1ccccc1C(=O)Nc1cccc(Br)c1	none
Cc1ccc(CNC(=O)c2ccc(-c3nc(CN4CCc5ccccc54)c(C)o3)cc2)cc1	none (no result: Mm-Cpn inhibitor, CCT modulator)
COc1ccc2c(C)cc(SCC(=O)NC3CCCC3)nc2c1	aSyn yeast inh 11.2µM
COc1ccc(CNC(=O)c2ccc(-c3nc(CS(=O)c4ccc(C)cc4)c(C)o3)cc2)cc1 (configuration not stated)	FUS suppressor 25µM (no result: Mm-Cpn inhibitor, aSyn yeast inh, CCT modulator)
Cc1cc(=O)[nH]c(N2CCCNCC2)n1	none
CC1=Nc2cc(C(=O)O)ccc2Sc2ccc(Br)cc21	TDP-43 yeast inh 35.5µM
Clc1ccccc1CSc1nnc(-c2ccncc2)o1	TDP-43 yeast inh 10µM
COC(=O)[C@]12CCCCC=C1N(Cc1ccc(Cl)cc1Cl)C(=O)[C@H](CC(=O)N1CCOCC1)C2	FUS suppressor inconclusive, TDP-43 yeast inh 18µM (no result: Mm-Cpn inhibitor)
Cc1ccc(NC(=O)COc2cccc3c2OC(C)(C)C3)c(O)c1	TDP-43 yeast inh 11µM (no result: FUS suppressor)
O=C(COC(=O)Cc1ccc(Br)cc1)Nc1ccc(Cl)cn1	Abeta yeast res inconclusive, TDP-43 yeast inh 11µM
O=C(NCc1ccc(Cl)cc1)OCCN1C(=O)CCC12CCC(c1ccccc1)CC2 (configuration not stated)	none (no result: Mm-Cpn inhibitor, aSyn yeast inh, Abeta yeast res, TDP-43 yeast inh, CCT modulator)
COc1ccc(/C(N)=N/OC(=O)C2CCCCC2)cc1	TDP-43 yeast inh 16µM
O=C1/C(=C/c2ccncc2)Cc2ccccc21	none
CCCCOCCCNC(=O)C[C@@H]1C[C@]2(C(=O)OCC)CCC3=C2N(CCC3)C1=O	none (no result: Mm-Cpn inhibitor, aSyn yeast inh, Abeta yeast res, TDP-43 yeast inh, CCT modulator)
COc1cccc(-c2nnc(NC(C)=O)o2)c1	none
O=C(Nc1cccc(NC(=O)c2ccccc2Cl)c1)c1cccs1	TDP-43 yeast inh 22.4µM
